PLK1 PBD block = PLK1 (human) polo-box domain binding inhibition; P53350; Plk1 PBD binding of FITC phosphopeptide, fluorescence polarization; hit rate 2.8% among 360,000; AID 720504; Potency, µM, inactives show max response, negative = inhibition, hits mostly inhibitors; note: potency is the fitted concentration of half-maximal effect; series mostly up to about 57 µM; % is set by controls: 0 for no effect and ±100 for the full control effect; nearly all actives have a fitted effect of over 65% in size
BAZ2B block = BAZ2B (human) inhibition. Q9UIF8. AlphaScreen BAZ2B-H3K14Ac peptide displacement. Potency, µM (doses to about 114 µM), for the others: at the highest dose activity change, negative = inhibition, actives largely listed as inhibitors. hit rate 4.4% among 360,000; note: potency is the fitted concentration of half-maximal effect; % is set by controls: 0 for no effect and ±100 for the full control effect; nearly all actives have a fitted effect of over 60% in size
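Multi-concentration screen (max 110 uM) measuring displacement of acetylated histone H3 peptide from BAZ2B by AlphaScreen, using 50 nM protein, 50 nM peptide and 10 ug/mL streptavidin donor plus Ni-chelate acceptor beads.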
PI5P4K alpha inh = blocks human PI5P4K alpha kinase activity. AID 652105. hit rate 1.2% among 330,000. P48426. max response, %. PI5P4Kalpha enzyme, ADP-Glo luminescence, 60 min; hits give low values; active = max response of -50% or lower; inconclusive = between -30% and -50%; inactive = -30% or higher; note: value at the top dose of about 77 µM; % is set by controls: 0 for no effect and ±100 for the full control effect
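Single end-point luminescence (ADP-Glo) quantified ADP from PI5P4Kalpha turnover; ATP 5 microM final, 1 h at RT, 0.1% CHAPS and 0.28 mM EGTA in HEPES pH 7.4.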
G9a inh = blocks human histone lysine methyltransferase G9a; Q96KQ7; G9a H3K9 monomethylation, AlphaScreen, 2 h; Potency, µM (top dose mostly 102 µM), inactives show at the highest dose activity, negative = inhibition, actives largely listed as inhibitors; hit rate 8.8% among 350,000; AID 504332; note: potency is the fitted concentration of half-maximal effect; % is set by controls: 0 for no effect and ±100 for the full control effect; nearly all actives have a fitted effect of over 75% in size
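Readings reflect AlphaScreen signal from monomethyl-H3K9 antibody detection. HMT at 20 nM; substrate b-H3K9 500 nM; cofactor SAM 20 uM; 2 h RT reaction; compounds tested as titrations in qHTS with 15 min preincubation.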
JMJD2A Tudor inh = JMJD2A Tudor domain (human) inhibition | hit rate 4.4% among 390,000 | Potency, µM (top dose mostly 114 µM), for inactives: at the top dose activity change, negative = inhibition, hits mostly inhibitors | O75164 | AlphaScreen JMJD2A-Tudor / H3K4me3 peptide binding | AID 504339; note: potency is the fitted concentration of half-maximal effect; % is set by controls: 0 for no effect and ±100 for the full control effect; nearly all actives have a fitted effect of over 50% in size
Target sequence (O75164 whole entry, looked up, the tested form may be a part): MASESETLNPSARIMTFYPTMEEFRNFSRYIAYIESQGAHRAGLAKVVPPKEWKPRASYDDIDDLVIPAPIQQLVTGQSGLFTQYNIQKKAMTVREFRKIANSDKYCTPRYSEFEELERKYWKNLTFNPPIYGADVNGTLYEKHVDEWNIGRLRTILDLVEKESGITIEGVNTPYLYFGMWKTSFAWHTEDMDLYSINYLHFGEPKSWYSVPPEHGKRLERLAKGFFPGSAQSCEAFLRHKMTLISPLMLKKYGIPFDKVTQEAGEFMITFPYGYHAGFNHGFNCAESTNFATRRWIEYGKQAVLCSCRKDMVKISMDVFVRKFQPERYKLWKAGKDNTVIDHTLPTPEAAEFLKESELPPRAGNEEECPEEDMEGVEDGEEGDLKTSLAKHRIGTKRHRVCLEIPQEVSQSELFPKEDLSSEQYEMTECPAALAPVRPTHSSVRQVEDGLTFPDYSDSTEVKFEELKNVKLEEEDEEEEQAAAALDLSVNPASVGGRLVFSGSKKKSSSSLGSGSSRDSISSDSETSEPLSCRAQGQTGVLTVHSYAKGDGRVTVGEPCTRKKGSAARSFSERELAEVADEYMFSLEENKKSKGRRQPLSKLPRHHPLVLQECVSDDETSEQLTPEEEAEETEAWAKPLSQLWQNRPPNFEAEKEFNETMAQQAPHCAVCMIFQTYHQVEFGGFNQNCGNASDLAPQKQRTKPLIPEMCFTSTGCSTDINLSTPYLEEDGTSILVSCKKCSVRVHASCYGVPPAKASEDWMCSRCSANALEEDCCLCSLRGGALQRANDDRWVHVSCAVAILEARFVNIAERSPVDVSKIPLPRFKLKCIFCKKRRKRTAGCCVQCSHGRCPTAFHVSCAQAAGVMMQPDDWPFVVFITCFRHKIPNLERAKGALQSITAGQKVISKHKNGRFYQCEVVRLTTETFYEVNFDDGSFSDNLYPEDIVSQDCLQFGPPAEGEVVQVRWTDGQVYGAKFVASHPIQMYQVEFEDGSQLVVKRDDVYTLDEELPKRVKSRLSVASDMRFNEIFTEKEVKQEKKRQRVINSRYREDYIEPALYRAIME
HP1b binding inh = inhibitors of HP1-beta chromodomain binding to methylated histone tails | P83916 | AlphaScreen HP1-beta / biotin-H3K9me3 peptide binding | Potency, µM (highest dose often 114 µM), for the others: at the highest dose activity change, negative = inhibition, actives largely listed as inhibitors | hit rate 0.56% among 390,000 | AID 540317; note: potency is the fitted concentration of half-maximal effect; nearly all actives have a fitted effect of over 70% in size
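AlphaScreen: HP1-beta (50 nM) preformed 30 min with biotin-H3(1-18)K9me3 peptide (50 nM) in PBS pH 7.4, 0.01% Tween-20. Compound added for 30 min at RT, then streptavidin donor/nickel chelate acceptor beads (10 ug/mL) for 30 min.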
An asterisk follows results filed as active; ? = inconclusive; / = no result given; ! = not confirmed by another sample; [ ] = another dose, or the depositor's remark. This is a sample that favours compounds with a hit; in the whole collection about 12% have one here. Unless noted, calls come from the whole dose curve; as a rule, active = well fitted curve in the direction sought with a large enough effect; inconclusive = small, poorly fitted or top-dose-only effect, or another doubt; inactive = no such curve, though single readings can be large; an effect the other way counts as inactive or inconclusive.

SMILES	PLK1 PBD block	BAZ2B block	PI5P4K alpha inh	G9a inh	JMJD2A Tudor inh	HP1b binding inh
CCN1C(=NCc2ccco2)N[C@@H](c2cccc(F)c2)C(C(=O)OC)=C1C	-5.7%	-38.6%	-0.8	39.8µM*!	?	47.1%
Cc1cccnc1NC(=S)Nc1ccc(F)cc1F	?	?	-2.1	50.1µM*	-8.5%	-11.9%
CN(C)c1ccc(NC(=O)Cn2nnc3sc4c(c3c2=O)CCC(C(C)(C)C)C4)cc1 (stereo not drawn)	/	?	/	4.47µM*	?	-10.5%
CN1CCN(/N=C/c2nc(-c3cccc([N+](=O)[O-])c3)n3ccccc23)CC1	-11.3%	?	4.4	?	?	-10.8%
Cc1ccc(S(=O)(=O)c2nc(-c3cccc(Br)c3)oc2N2CCCCCC2)cc1	/	?	/	?	-27.8%	-16.8%
CCN(CC)S(=O)(=O)c1ccc(C(=O)Nc2cc(S(=O)(=O)N3CCOCC3)ccc2N2CCN(C)CC2)cc1	-2.6%	/	0.7	/	?	41.6%
Cc1cccc(NC(=O)c2sc3cccc(Cl)c3c2Cl)c1	/	21.1%	/	55.5%[59 µM]	37.9%	60.9%
CC(C)C[C@@H]1NC(=O)N(CCCn2ccnc2)C1=O	-1.0%	3.9%	0.5	13.3%	-10.3%	13.2%
CCCNC(=O)CCCCn1c(=S)[nH]c2c([nH]c3ccc(OC)cc32)c1=O	21.2µM*	-6.2%	?	14.8%	?	?
C/C(CCc1ccc2c(c1)OCO2)=N\NC(=S)NC(C)C	-12.9%	?	0.6	?	-34.3%	-15.3%
Cc1ccc(CCNC(=O)C2CCN(S(=O)(=O)N3CCOCC3)CC2)cc1	7.3%	-3.9%	3.5	10.0%	28.2µM*	?
O=c1[nH][nH]cc1C=Nc1ccccc1O	1.0%	39.8µM*	0.2	64.8%[12.7 µM]	-25.2%	50.2%
CSc1ccccc1NC(=O)CN(C)Cc1c(O)ccc2ccccc12	10.6µM*	?	-17.8	2.24µM*	56.2µM*	-11.5%
COC(=O)C1=C(CSc2nc3c(cc2C#N)CN(C)CC3)OC(N)=C(C#N)C1c1ccccc1F (stereo not drawn)	-15.8%	?	/	14.1µM*	?	-19.2%
COC(=O)/C(=C/c1ccco1)NC(=O)c1ccc(Br)o1	-7.4%	13.5%	-11.9	44.7µM*	-2.1%	51.6%
CC1=C(C#N)C(=O)NC(=O)/C1=C\c1ccc(-c2ccc(C)cc2[N+](=O)[O-])o1	8.44µM*	44.7µM*	-74.9*	17.8µM*	31.6µM*	?
COc1ccc2[nH]c3c(=O)n(CCCCC(=O)N4CCCC4)c(=S)[nH]c3c2c1	-9.8%	-2.3%	/	2.24µM*	3.55µM*	23.8%
Cc1cc(Cl)c(OCCCNCc2ccccc2)c(Br)c1	-7.4%	?	0.5	11.2µM*	?	-19.9%
COCCn1c(SCC(=O)Nc2ccccc2C(F)(F)F)nc2ccccc2c1=O	-7.9%	6.5%	-2.9	/	-9.6%	38.0%
O=C(O)c1cc(N=Cc2c(O)c3ccccc3oc2=O)ccc1O	?	-19.7%	-65.3*	50.1µM*	-22.1%	11.8%
COC(=O)C1=C(C)OC(N)=C(C#N)C1c1ccccc1F (stereo not drawn)	-3.1%	-2.4%	/	-1.9%[59 µM]	-10.4%	14.3%
CCS(=O)(=O)C1=NN2C(=N)/C(=C\c3ccc(OC(=O)c4ccco4)c(OC)c3)C(=O)N=C2S1	?	-38.7%	-56.6*	31.6µM*	?	14.5%
CC1(C)CC(=O)C(C(c2ccc(Br)cc2)C2C(=O)CC(C)(C)CC2=O)C(=O)C1	18.9µM*	3.8%	2.9	44.7µM*	-24.7%	40.7%
COc1ccc(NC(=O)CSc2nnc(C3CC3)n2C)cc1	23.8µM*	2.1%	-28.1	-7.2%	10µM*	6.2%
N#CC1C(=O)c2ccccc2C1c1ccccc1 (stereo not drawn)	29.9µM*	/	-17.5	/	?	-18.4%
SMILES	PLK1 PBD block	BAZ2B block	PI5P4K alpha inh	G9a inh	JMJD2A Tudor inh	HP1b binding inh
CCn1c(SCC(=O)N2CCN(c3ccccc3)CC2)nc2c([nH]c3ccccc32)c1=O	-0.1%	-2.9%	-4.9	-5.3%	3.5%	26.5%
CCOC(=O)NC(=O)/C(C#N)=N\Nc1cccc(Cl)c1	0.0%	?	-12.4	?	-28.6%	-16.4%
Cc1cc(C)c(S(=O)(=O)Nc2ccc(-c3ccc(N4CCC(C)CC4)nn3)cc2)cc1C	/	-15.5%	/	-23.6%[59 µM]	-22.0%	13.6%[57 µM]
CSCCC(c1nc2ccccc2[nH]1)n1c(-c2cc(C(F)(F)F)cc(C(F)(F)F)c2)nc2ccccc21 (stereo not drawn)	-0.3%	/	10.3	/	/	/
Cc1ccc(CNC(=O)c2ccc(CNS(=O)(=O)c3ccc4c(c3)C(C)(C)C(=O)N4C)cc2)o1	-6.3%	-33.6%	-2.4	44.7µM*	-25.5%	17.6%
COc1cccc(CN2CCNC(=O)C2CC(=O)N(C)C2CCCCC2)c1 (stereo not drawn)	-12.4%	-19.9%	0.0	50.1µM*	-13.6%	31.5%
CCOC(=O)[C@]12CCCC=C1N(CCc1ccc(OC)c(OC)c1)C(=O)[C@H](CC(=O)NCCc1ccccc1OC)C2	-7.8%	/	11.1	/	/	/
CN(C)c1cccc2c1C(=O)c1ccccc1C2=O	-4.5%	8.91µM*	-9.2	11.2µM*	44.7µM*	28.2µM*
O=C(Nc1ccccc1)c1ccccc1NC(=O)C1CCCCC1	-21.0%	-1.2%	8.5	?	-13.8%	21.9%
Cc1ccc(NCc2cccn2-c2nnc(N3CCCCCC3)s2)cc1	/	-8.3%[57.1 µM]	/	-34.0%[59 µM]	?	-16.1%
O=[N+]([O-])c1cc(Cl)cc(/C=N\Nc2ccccn2)c1O	3.36µM*	4.47µM*	-60.3*	?	10µM*	10µM*
Fc1ccc(Nc2nc(NCc3cccs3)nc3ccsc23)cc1	-3.1%	/	-23.5	/	/	/
Cc1cccc(NC(=S)NCCc2ccc3c(c2)OCCO3)c1C	-1.1%	?	-2.6	2.7%	-34.6%	-5.9%
Nc1c(OS(=O)(=O)c2ccccc2)cccc1OS(=O)(=O)c1ccccc1	-19.0%	/	14.0	/	/	/
Brc1ccc(CN2CCc3nc(Nc4ccccc4)ncc3C2)s1	/	-34.7%	/	?	?	25.7%
CCc1nc2ccc(Cc3ccc4nc(CC)[nH]c4c3)cc2[nH]1	2.2%	-14.3%	0.8	44.7µM*	-10.1%	44.8%
O=S(=O)(Nc1cc(C(F)(F)F)ccc1N1CCOCC1)c1ccc2ccccc2c1	-13.3%	-1.6%	12.2	50.1µM*	-7.3%	59.0%
Cc1cc(C(=O)NCc2ccccc2C)c2c(C)nn(-c3cccc(F)c3)c2n1	/	14.7%[57.1 µM]	/	-2.3%[59 µM]	7.1%	41.8%
COc1ccccc1OCc1nc2ccccc2n1Cc1ccccc1	/	15.8%	/	1.5%[59 µM]	-2.2%	27.9%
O=C(COC(=O)c1cnccn1)NCc1ccccc1Cl	-2.9%	/	-10.4	/	/	/
